A number with no mark means an inactive call.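 Rule for the calls: active = mean tau seeding fluorescence area under 1% of vehicle, meaning inhibition above a set limit; inactive = the rest.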
Molecular target: Microtubule-associated protein tau (Homo sapiens) (UniProt P10636)
Assay: inhibitors of seeded tau aggregation, primary screen, biochemical, seed amplification, ThT fluorescence (AID 2061166)
Conditions: Recombinant tau seeded by AD brain, ThT fluorescence AUC; at 100 µM; stronger effect = higher value

Sequence of Microtubule-associated protein tau (Homo sapiens) (P10636 whole entry, looked up): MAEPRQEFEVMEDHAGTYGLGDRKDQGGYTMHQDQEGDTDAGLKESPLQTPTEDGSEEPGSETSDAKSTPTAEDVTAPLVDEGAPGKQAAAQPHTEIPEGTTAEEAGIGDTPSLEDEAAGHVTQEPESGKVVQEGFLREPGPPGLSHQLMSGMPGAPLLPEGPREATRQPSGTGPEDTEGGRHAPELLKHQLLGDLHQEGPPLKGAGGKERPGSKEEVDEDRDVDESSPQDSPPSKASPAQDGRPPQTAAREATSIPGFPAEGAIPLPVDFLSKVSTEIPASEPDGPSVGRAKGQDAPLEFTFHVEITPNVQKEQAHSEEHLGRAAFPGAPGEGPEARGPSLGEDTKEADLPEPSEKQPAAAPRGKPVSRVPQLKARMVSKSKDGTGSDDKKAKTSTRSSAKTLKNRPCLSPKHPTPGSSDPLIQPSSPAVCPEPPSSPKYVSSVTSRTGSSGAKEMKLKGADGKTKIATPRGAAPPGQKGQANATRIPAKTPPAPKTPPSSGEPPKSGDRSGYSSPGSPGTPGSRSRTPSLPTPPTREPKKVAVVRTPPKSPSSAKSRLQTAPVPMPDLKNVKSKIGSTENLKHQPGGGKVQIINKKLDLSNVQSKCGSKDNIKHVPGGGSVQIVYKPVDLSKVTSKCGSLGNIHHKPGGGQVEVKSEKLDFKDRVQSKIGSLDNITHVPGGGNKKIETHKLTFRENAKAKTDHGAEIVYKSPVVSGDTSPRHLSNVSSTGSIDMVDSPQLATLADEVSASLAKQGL

Compound	inhibition [%]
CCC(C(=O)O)c1ccc(N2Cc3ccccc3C2=O)cc1 (centres undefined)	26.9
C=CCc1ccc(O)c(-c2ccc(O)c(CC=C)c2)c1	93.5
Oc1ccc(/C=C/c2cc(O)cc(O)c2)cc1	16.9
Cc1ccsc1C(=CCCN1CCCC(C(=O)O)C1)c1sccc1C (centres undefined)	3.27
Cc1c(N)c(=O)n(-c2ccccc2)n1C	0.254
CO/N=C(\C(=O)NC1C(=O)N2C(C(=O)[O-])=C(C[N+]3(C)CCCC3)CSC12)c1csc(N)n1 (centres undefined)	53.1
CN1CC(C(=O)NC2(C)OC3(O)C4CCCN4C(=O)C(Cc4ccccc4)N3C2=O)CC2c3cccc4[nH]cc(c34)CC21 (centres undefined)	34.2
O=C(O)CCCc1ccccc1	8.12
CCC(=O)NCCC1CCc2ccc3c(c21)CCO3 (centres undefined)	-20.8
NC(=O)N1CCC(CC(=O)N2CCC(C3c4ncc(Br)cc4CCc4cc(Cl)cc(Br)c43)CC2)CC1 (centres undefined)	20.1
OC(CCN1CCCCC1)(c1ccccc1)C1CCCCC1 (centres undefined)	21.7
O=C1CSC(=S)N1	-4.3
Cn1cnc2c(F)c(Nc3ccc(Br)cc3Cl)c(C(=O)NOCCO)cc21	-4.66
CCN1CCN(Cc2ccc(Nc3ncc(F)c(-c4cc(F)c5nc(C)n(C(C)C)c5c4)n3)nc2)CC1	15.2
CCC1=CC2CN(C1)Cc1c([nH]c3ccccc13)C(C(=O)OC)(c1cc3c(cc1OC)N(C)C1C(O)(C(=O)OC)C(OC(C)=O)C4(CC)C=CCN5CCC31C54)C2 (centres undefined)	27
Nc1ccccc1NC(=O)c1ccc(CNC(=O)OCc2cccnc2)cc1	-34.7
Brc1cccc(-c2cc(-c3ccc4c(c3)OCO4)[nH]n2)c1	-25.9
CCN(CC)CCNC(=O)c1c(C)[nH]c(/C=C2\C(=O)Nc3ccc(F)cc32)c1C	98.6
Nc1cccc2c1CN(C1CCC(=O)NC1=O)C2=O (centres undefined)	42.8
CC1OC(OCC2OC(Oc3c(-c4ccc(O)c(O)c4)oc4cc(O)cc(O)c4c3=O)C(O)C(O)C2O)C(O)C(O)C1O (centres undefined)	28.7
CCc1c2c(nc3ccc(OC(=O)N4CCC(N5CCCCC5)CC4)cc13)-c1cc3c(c(=O)n1C2)COC(=O)C3(O)CC (centres undefined)	46.1
O=c1cc(-c2ccccc2)oc2cc(O)c(O)c(O)c12	97.6

Compound	inhibition [%]
CC(=O)C1CCC2C3CC=C4CC(O)CCC4(C)C3CCC12C (centres undefined)	41.9
COC(=O)/C=C/C(=O)OC	3.37
C[N+](C)(C)CCO	13.4
CN(C)CCC=C1c2ccccc2CCc2ccccc21	13.9
CCN(CC)C(=S)SSC(=S)N(CC)CC	-17.5
Nc1nc(Cl)nc2c1ncn2C1CC(O)C(CO)O1 (centres undefined)	-52.8
O=NN(CCCl)C(=O)NC1CCCCC1	14.1
O=c1c(-c2ccc(O)cc2)coc2cc(O)cc(O)c12	-59.4
Cc1ccc(Nc2nccc(N(C)c3ccc4c(C)n(C)nc4c3)n2)cc1S(N)(=O)=O	-1.27
CCCCOc1ccc(CC(=O)NO)cc1	16.6
O=C(O)c1ccccc1O	11.4
CC1COc2c(N3CCN(C)CC3)c(F)cc3c(=O)c(C(=O)O)cn1c23 (centres undefined)	-27.6
Oc1cc(O)c2c(c1)OC(c1ccc(O)c(O)c1)C(O)C2 (centres undefined)	88.6
CCc1cc2c(cc1N1CCC(N3CCOCC3)CC1)C(C)(C)c1[nH]c3cc(C#N)ccc3c1C2=O	-7.3
Nc1c2c(nc3ccccc13)CCCC2	20.6
O=C(OC1CN2CCC1CC2)N1CCc2ccccc2C1c1ccccc1 (centres undefined)	-37.8
CCc1nc(N)nc(N)c1-c1ccc(Cl)cc1	-7.97
CC(C)(C)c1cc(C(C)(C)C)c(NC(=O)c2c[nH]c3ccccc3c2=O)cc1O	-88.7
CC1=NN(c2ccccc2)C(=O)C1	48.4
Nc1ccc(S(=O)(=O)c2ccc(N)cc2)cc1	26.5
COc1ccc(C2CNC(=O)C2)cc1OC1CCCC1 (centres undefined)	16.3
CC1(O)Cc2oc3cc(O)c(O)c(C(=O)O)c3c(=O)c2CO1 (centres undefined)	33.4
